# KinaseGlo FLuc: Kinase-Glo luciferase inhibition (counter-screen). Q27757. Kinase-Glo luciferase, ATP luminescence, 8 min. Potency, µM (doses to about 38.3 µM), inactives show top-dose activity change, negative = inhibition, most hits filed as inhibitors. 200,000 tested, 0.28% active. AID 1379; also: % is scaled to controls: 0 for no effect and ±100 for the full control effect; nearly all actives have a fitted effect of over 60% in size
#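 Recombinant Kinase-Glo luciferase, 10 uM ATP (linear range), luciferin; imidazole pH 7.2 / KCl / MgCl2 / Tween / BSA buffer; 8 min RT; luminescence.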
# NPC1 prom act: NPC1 promoter activation. 320,000 tested, 2.4% active. Potency, µM (titrated, usually from 9.22 µM), for the others: at the top dose activation, actives largely listed as activators. AID 485313. Huh7 NPC1 promoter luciferase reporter, 24 h; also: % of control where 0% means no effect; nearly all actives have a fitted effect of over 60% in size
#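 Stably transfected Huh7 (NPC1 promoter→luciferase), 1500 cells/well in Opti-MEM + 10% FBS, 2 h settle, then compound 24 h at 37 °C. Luminescence after 10 min with Amplite reagent.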
# Rab9 promoter act: activators of Rab9 promoter; Huh7 Rab9 promoter-luciferase reporter, luminescence, 24 h; Potency, µM (titrated, usually from 9.22 µM), without a hit: at the highest dose activation, negative = inhibition, usual class: activators; 320,000 tested, 2.8% active; AID 485297; also: % of control where 0% means no effect; nearly all actives have a fitted effect of over 60% in size
#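 Measured in stably transfected Huh7 cells bearing a Rab9 promoter–luciferase construct: 24 h compound treatment at 37 °C, followed by luminescence detection.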
# FLuc modulator: counter-screen for miR-21 project: firefly luciferase inhibitors or activators. purified FLuc, Km substrates, luminescence inhibition. Potency, µM (top dose mostly 57.5 µM), for the others: at the highest dose activity change, negative = inhibition, usual class: inhibitors. 360,000 tested, 6.9% active;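 also: plate controls were vehicle for no effect and reference inhibitor for full effect; nearly all actives have a fitted effect of over 55% in size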
# Target sequence (P08659 whole entry, looked up): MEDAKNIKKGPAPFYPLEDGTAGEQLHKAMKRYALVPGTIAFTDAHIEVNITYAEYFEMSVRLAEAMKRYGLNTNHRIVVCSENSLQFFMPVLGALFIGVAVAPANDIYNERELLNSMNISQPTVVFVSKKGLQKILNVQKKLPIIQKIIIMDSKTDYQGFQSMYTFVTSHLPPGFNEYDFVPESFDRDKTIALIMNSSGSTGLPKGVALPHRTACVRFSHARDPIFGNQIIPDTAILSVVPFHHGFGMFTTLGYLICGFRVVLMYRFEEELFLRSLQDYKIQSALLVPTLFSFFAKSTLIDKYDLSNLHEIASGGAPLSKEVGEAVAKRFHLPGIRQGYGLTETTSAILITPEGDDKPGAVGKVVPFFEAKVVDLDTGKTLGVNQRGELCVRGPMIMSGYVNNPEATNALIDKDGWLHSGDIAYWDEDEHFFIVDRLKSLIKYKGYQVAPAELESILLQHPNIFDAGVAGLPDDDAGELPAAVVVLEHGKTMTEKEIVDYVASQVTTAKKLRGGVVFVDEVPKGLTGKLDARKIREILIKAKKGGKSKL
#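 Purified P. pyralis luciferase (10nM final) with 10uM D-luciferin and 10uM ATP (Km levels) in 50mM Tris acetate pH 7.5, 10mM Mg acetate, 0.01% Tween-20, 0.05% BSA; qHTS 6-point titration, ~60 µM downward; luminescence read.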
# ELG1 genotox: genotoxicity induction in ELG1-luciferase HEK293T cells; AID 504466; Potency, µM (doses to about 46 µM), for inactives: at the highest dose activity change, positive = activation, hits mostly activators; 330,000 tested, 1.3% active; HEK293T ELG1-luciferase reporter, luminescence, 16 h; also: % of control where 0% means no effect; nearly all actives have a fitted effect of over 60% in size
#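 HEK293T cells expressing luciferase-tagged ELG1 were treated with compound or DMSO for 16 hr at 37°C. Luciferase activity was then read after 30 min with ONE-Glo at room temperature; rising signal flags genetic stress.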
# SMN2 splice enh: SMN2 splice variant enhancement; Potency, µM (top dose mostly 46.1 µM), inactives show at the top dose activity change, positive = activation, hits mostly activators; HEK293 SMN2-luciferase splicing reporter, luminescence, 30-36 h; 210,000 tested, 2.8% active; also: % of control where 0% means no effect; nearly all actives have a fitted effect of over 55% in size
#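 qHTS luciferase splicing reporter: luminescence rises when SMN2 exon 7 is included in transfected HEK293 cells. Compound exposure lasted 30-36 h at 37C, with 4.5 mM final sodium butyrate as control, followed by a ONE-Glo read.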
# The depositor's hits bear a star; ? = inconclusive; . = no result given; [ ] = remark or other dose. Shown are actives, neighbours in structure and some others; about 7.5% of the full set was active somewhere. Calls follow the shape of the dose curve; as a rule, active = well fitted curve in the direction sought with a large enough effect; inconclusive = small, poorly fitted or top-dose-only effect, or another doubt; inactive = no such curve, though single readings can be large; an effect the other way counts as inactive or inconclusive. Potency is read from the fitted curve at half-maximal effect.
SMILES,KinaseGlo FLuc,NPC1 prom act,Rab9 promoter act,FLuc modulator,ELG1 genotox,SMN2 splice enh
O=C(N/N=C/C1CC2CCC1C2)c1c[nH]c2ccccc12 (centres undefined),-3%,0%,-4%,4.8µM*,-1%,.
CC(=O)Nc1ncc(N=Nc2cccc(C(F)(F)F)c2)s1,.,2%,19%,0%,13%,.
c1cncc(-c2nc(-c3cccs3)cs2)c1,0%,29%,19%,27µM*,14%,-4%
CC(c1ccccc1)c1nnc(N)s1 (centres undefined),-1%,-3%,7%,-3%,0%,.
Cc1cc(C(F)(F)F)n2ncc(-c3ccc(F)cc3)c2n1,-3%,-2%,-6%,0%,3%,-20%
O=C(CSc1nc2ccc(Cl)cc2o1)NCc1ccc2c(c1)OCO2,2%,14%,1%,2%,-1%,-2%
CNC(=O)c1ccc(-c2ccc(F)cc2)s1,-9%,?,?,9.5µM*,18µM*,?
O=C(NCCSCc1ccco1)Nc1ccccc1,-3%,26%,24%,17µM*,12%,.
Cc1ccc(Cn2cccc(NC(=O)NC3CCCCC3)c2=O)cc1,0%,1%,-4%,17µM*,-5%,-50%
COc1ccc2cnn(-c3ccc(OC(F)(F)Cl)cc3)c(=O)c2c1OC,.,21%,26%,0%,4%,.
Cc1ccc2nc(SCC(=O)Nc3ncccn3)[nH]c2c1,.,-1%,15%,-16%,1%,.
O=C(O)c1c2c(nc3ccccc13)/C(=C/c1ccc(O)cc1)CC2,-6%,?,?,0.54µM*,-4%,-53%
Cc1ccc(NC(=O)CSc2nc(NS(=O)(=O)c3ccccc3)cc(=O)[nH]2)cc1,0%,0%,0%,-3%,2%,-12%
Nc1nc2ccccc2n1/N=C/c1ccc(-c2ccccc2)o1,-3%,?,4µM*,?,?,27%
CC(C)(C)NC(=O)N1CCN(c2nc(-c3ccccc3)ns2)CC1,.,?,3.5µM*,-55%,14%,.
COc1cccc(-c2nc(-c3ccc(NC(=O)c4ccncc4)cc3)no2)c1,0%,3%,28%,-9%,1%,-67%
COc1ccc(CN(C)CC(=O)Nc2ccccc2C(=O)NC2CC2)cc1,.,-2%,-3%,1%,-2%,.
COc1cccc(-c2ocnc2C(=O)Nc2ccc3c(c2)CCC3)c1,.,-1%,9%,19µM*,16%,.
CCOC(=O)c1[nH]c(C)c(C(=O)OCc2ccc(C)cc2)c1C,.,-5%,0%,1%,0%,.
O=S(=O)(Nc1cccc(-c2ccc(N3CCOCC3)nn2)c1)c1cc(Cl)ccc1Cl,.,19%,?,7.6µM*,?,.
O=C(CCCSc1ccc(Cl)cc1)Nc1ccccc1O,.,16%,?,-19%,0%,.
CC1(C)Cc2c(cnn2-c2ccccc2)C(NC(=O)CCCN2CCCC2=O)C1 (centres undefined),.,0%,-2%,0%,7%,.
CC(/C=N/NC(=O)c1ccc(Br)cc1)=C\c1ccccc1,3%,20%,1%[1.84 µM],?,?,12%
CCOC(=O)c1ccc(NC(=O)CCc2nc(-c3ccc(C)cc3)no2)cc1,2%,-2%,8%,1%,23µM*,-101%
CC(C)C(NC(=O)c1ccc(C(C)(C)C)cc1)C(=O)OCC(=O)NC(=O)Cc1ccccc1 (centres undefined),0%,1%,-4%,21µM*,0%,17%
SMILES,KinaseGlo FLuc,NPC1 prom act,Rab9 promoter act,FLuc modulator,ELG1 genotox,SMN2 splice enh
Cc1ccc(/C(N)=N/OC(=O)c2ccc(C)cc2Cl)cc1,-4%,1.1µM*,0.71µM*,0.85µM*,?,?
CCC(=O)Nc1cc2nn(-c3ccc(C)cc3)nc2cc1C,-2%,?,?,0.11µM*,?,-56%
Nc1nc2ccccc2[nH]1,.,-1%,3%,0%,-2%,-6%
CCCN(CCC)CCNC(=O)c1cc(Sc2ccc(Cl)cc2)nc2ccccc12,.,.,.,-2%,.,.
O=C(COC(=O)c1ccc(Cl)nc1)c1ccc2c(c1)OCCO2,0%,4µM*,1.6µM*,0.76µM*,?,-3%
Clc1nccnc1N/N=C/c1ccc(Br)cc1,.,2µM*,2µM*,9.5µM*,?,.
CC(C)(C)C(=O)OCc1nc(-c2ccc3c(c2)OCCO3)cs1,.,2.8µM*,3.2µM*,0.54µM*,?,.

# Source: PubChem
